Experimental data as given in PubChem BioAssay AID493034 (The Scripps Research Institute Molecular Screening Center, 2011).
Out of some 2,400 compounds screened, about 2,200 (92%) were called active. The set was probably picked from earlier hits. Some of the results follow. Values without a mark were called inactive.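 The calls were made as follows: active = mean inhibition over triplicate runs exceeds the cutoff derived for the earlier primary screen (cut at about 25% in these data); inactive = the rest.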

Target: Platelet-activating factor acetylhydrolase IB subunit alpha2 (Homo sapiens) (UniProt P68402)
Sequence (P68402 whole entry, looked up): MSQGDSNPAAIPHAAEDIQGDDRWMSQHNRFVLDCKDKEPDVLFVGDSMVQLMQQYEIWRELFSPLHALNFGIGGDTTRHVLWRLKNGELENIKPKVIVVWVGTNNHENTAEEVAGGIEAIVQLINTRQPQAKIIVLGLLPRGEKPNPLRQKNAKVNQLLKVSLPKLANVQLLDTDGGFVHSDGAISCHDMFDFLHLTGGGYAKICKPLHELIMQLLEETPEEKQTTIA
Assay: inhibition of human PAFAH1B2 catalytic subunit – biochemical, fluorescence polarization, FP-rhodamine probe, triplicate, confirmation (AID 493034);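 also: 0% = enzyme with DMSO and 100% = wells lacking PAFAH1B2 protein; inhibitors lower polarization by leaving the probe unbound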
Details: recombinant PAFAH1B2, FP-rhodamine probe fluorescence polarization; at 3.39 µM; active compounds read high

Compound	inhibition
COc1ccc(S(=O)(=O)N2CCN(C(=O)[C@@H]3CCC(=O)N3C3OC(=O)c4ccccc43)CC2)cc1 (stereo partly specified)	22.4%
Cc1ccc(C)c(NC(=S)NCCSc2ccc(Cl)cc2)c1	23.1%
CC(Sc1ccc(S(=O)(=O)N2CCN(C)CC2)cn1)C(=O)NC1(C#N)CCCCC1 (stereo unspecified)	22.4%
COc1ccc(NC(=O)N(C)C[C@H]2Oc3c(NC(=O)Nc4ccc(C(F)(F)F)cc4)cccc3C(=O)N([C@H](C)CO)C[C@@H]2C)cc1	28.7% (active)
O=C(NNS(=O)(=O)c1ccc(Cl)cc1)c1cc(-c2ccccc2)nc2ccccc12	54.4% (active)
Cc1ccc(O)c(N=Cc2cc(Cc3ccccc3)cc([N+](=O)[O-])c2O)c1	20.2%
Cc1ccccc1C(=O)c1cccn1CC(=O)NCc1ccc(Cl)cc1	23.1%
Nc1nc(-c2cccc(F)c2)cs1	36.3% (active)
Cc1ccc(C)c(NC(=O)CN(C)C(=O)c2ccc3[nH]c4c(c3c2)CC(C)CC4)c1 (stereo unspecified)	29.8% (active)
Cc1ccc(S(=O)(=O)N2[C@@H](c3ccc(Cl)cc3)C(C(=O)O)=C[C@H]2C(C)(C)C)cc1	21%
O=C(CSc1ccccc1)NC(=O)NCc1ccccc1	21.7%
O=C(CSc1ncn[nH]1)NCCc1ccc(Cl)cc1	18.2%
COc1ccc(S(=O)(=O)Nc2ccc3c(c2)C(=O)N([C@@H](C)CO)C[C@H](C)[C@H](CN(C)S(=O)(=O)c2ccc(F)cc2)O3)cc1	22.2%
O=c1[nH]c(CN2CCN(c3ccc([N+](=O)[O-])cc3)CC2)nc2ccsc12	31.1% (active)
CC1CCN(S(=O)(=O)c2ccc(N/N=C(/C#N)C(N)=O)cc2)CC1	27.9% (active)
COc1cc(/C=N/NS(=O)(=O)c2ccc(C(C)(C)C)cc2)cc([N+](=O)[O-])c1O	14.5%
O=C(COC(=O)C12CC3CC(CC(Br)(C3)C1)C2)NNC(=O)c1ccccc1	46.3% (active)
Cc1ccc(S(=O)(=O)N2[C@@H](c3cccc(C)c3)C(C(=O)O)=C[C@H]2C(C)(C)C)cc1	18.7%
O=C(CCl)N(c1ccccc1)C1CCCCC1	29.2% (active)
COc1cc(Cl)cc(C(c2c(C(=O)O)[nH]c3ccccc23)c2c(C(=O)O)[nH]c3ccccc23)c1O	71% (active)
Oc1cc2c(cc1O)CN(C(=S)NCCc1ccc(Cl)cc1)CCC2	55.2% (active)
O=S(=O)(NCc1ccc(Cl)cc1)c1ccc(Cl)nc1	22.4%

Compound	inhibition
O=C(CCN1C(=O)/C(=C/c2ccccc2F)SC1=S)N[C@@H](CO)Cc1ccccc1	60.2% (active)
S=C(NCCc1ccc(Cl)cc1)NC1CCCCC1	22.8%
CC(C)(C)[C@H]1COC(=O)[C@@H](Cc2ccc(F)cc2)C/C=C\C[C@@H](CC(=O)N[C@H](CO)Cc2ccccc2)C(=O)N1	62.1% (active)
Cc1ccc(S(=O)(=O)Nc2ccc(Cl)cc2C(=O)c2ccc(F)cc2)cc1	27.2% (active)
COc1ccccc1NC(=S)NCCc1ccc(Cl)cc1	25.7% (active)
CCOc1ccc2nc(NC(=O)CSc3nc(-c4ccccc4)c(C#N)c(=O)[nH]3)sc2c1	81.7% (active)
CC1CCN(S(=O)(=O)c2ccc(NC(=O)[C@@H]3CCCC[C@@H]3C(=O)O)cc2)CC1	39.3% (active)
CC(C)(C)[C@H]1COC(=O)[C@@H](Cc2ccc(F)cc2)C/C=C\C[C@@H](CC(=O)N[C@@H](CO)Cc2ccccc2)C(=O)N1	32.7% (active)
O=C(O)c1[nH]c2ccccc2c1C(c1cc(Br)ccc1O)c1c(C(=O)O)[nH]c2ccccc12	89.5% (active)
Cn1c(=S)[nH]c2sc3c(c2c1=O)CCC(C(C)(C)C)C3 (stereo unspecified)	41.1% (active)
CC(C)(C)n1cnc2cc(NCc3ccc(Br)cc3)ccc21	35.2% (active)
NC1=NC(=O)/C(=C/c2cn(CCC(=O)O)nc2-c2ccc(Cl)cc2)S1	24.1% (active)
O=C(OCCc1ccccc1)c1cc(O)c(O)c(O)c1	34.3% (active)
S=c1[nH]nc(Cc2ccc(Br)cc2)n1/N=C/c1ccc(Cl)cc1	20%
N#Cc1c(-c2ccccc2)nc(SCC(=O)N(c2ccccc2)c2ccccc2)[nH]c1=O	38.8% (active)
Nc1nc(C2CCCCC2)cs1	55.7% (active)
O=C(N/N=C/c1cc([N+](=O)[O-])ccc1O)NC12CC3CC(CC(C3)C1)C2	79.6% (active)
COc1ccc(S(=O)(=O)Nc2ccc3c(c2)C(=O)N([C@H](C)CO)C[C@H](C)[C@@H](CN(C)S(=O)(=O)c2ccccc2)O3)cc1	22.7%
O=C(COc1ccc2c(-c3ccccc3)cc(=O)oc2c1)N[C@@H](Cc1c[nH]c2ccc(O)cc12)C(=O)O	55.4% (active)
CC(C(=O)Nc1ccccc1-c1ccccc1)N1CCN(S(=O)(=O)c2ccccc2)CC1 (stereo unspecified)	22%
CSCCC(NS(=O)(=O)c1ccc(Cl)cc1)C(=O)OCc1cccc(Cl)c1 (stereo unspecified)	23.1%
O=C(O)CN1C(=O)C2C3CC(C2C1=O)C1C(c2ccc(F)cc2)c2sc(=O)[nH]c2SC31 (stereo unspecified)	54.6% (active)

Compound	inhibition
C[C@H](CO)N1C[C@H](C)[C@@H](CN(C)C(=O)Nc2ccc(C(F)(F)F)cc2)Oc2c(NC(=O)Nc3ccc(C(F)(F)F)cc3)cccc2C1=O	62.5% (active)
COC(=O)c1c(NC(=O)C2C3CCC(O3)C2C(=O)O)sc2c1CCCCCC2 (stereo unspecified)	39.5% (active)
COc1cc(/C=C(\CCC(=O)O)c2nc3ccccc3s2)ccc1OCC(=O)Nc1c(Cl)cccc1Cl	57.7% (active)
O=S(=O)(Nc1ccc2cn[nH]c2c1)c1ccc(Cl)cc1	18.1%
O=C1OC[C@H]2CCCN2C(=O)[C@@H](CC(=O)N(CCO)Cc2ccccc2)C/C=C\C[C@@H]1Cc1ccc(F)cc1	27.5% (active)
CC(C)(C)[C@@H]1COC(=O)[C@H](Cc2ccc(F)cc2)C/C=C\C[C@@H](CC(=O)NCCO)C(=O)N1	17.5%
COc1cc(/C=C2\SC(=S)N(CCCCC(=O)O)C2=O)ccc1OS(=O)(=O)c1ccc(C)cc1	30.5% (active)
CCc1ccc2[nH]c(O)c(N=NC3=NC(=O)CS3)c2c1	22.3%
O=C(NNC(=O)C12CC3CC(CC(Cl)(C3)C1)C2)c1csc(N2CCOCC2)n1	23%
C=CCNC(=O)C1CCN(S(=O)(=O)c2ccc(Br)cc2)CC1	23.8%
COc1ccc([N+](=O)[O-])cc1N(CC(=O)NCCSc1ccc(C)cc1)S(C)(=O)=O	22.5%
CN(Cc1cccs1)C(=O)CCNS(=O)(=O)c1ccc(Br)cc1	21.4%
N#CC1=C(N)c2ccccc2CC12CCCCC2	17.4%
CCCCN(CC)C(=O)Cc1c(C(=O)O)[nH]c2ccc(Cl)cc12	41.1% (active)
CC(C)(C)CC(C)(C)c1ccc(O)c(CN2CCN(CCC#N)CC2)c1	32.4% (active)
C[C@H](CO)N1C[C@H](C)[C@@H](CN(C)C(=O)Nc2ccccc2)Oc2c(NC(=O)Nc3ccc(C(F)(F)F)cc3)cccc2C1=O	23.4%
CCN(Cc1ccccc1)c1ccc(/C=N/NS(=O)(=O)c2cccc([N+](=O)[O-])c2)cc1	63.5% (active)
CN(Cc1ccccc1)C(=O)COC(=O)C12CC3CC(CC(Br)(C3)C1)C2	28.4% (active)
Cc1ccc(S(=O)(=O)N2[C@@H](c3ccc(C(C)(C)C)cc3)C(C(=O)O)=CC[C@H]2c2cccc(Cl)c2)cc1	70.5% (active)
O=C(O)c1[nH]c2ccc(Br)cc2c1CCN1C(=O)c2cccc([N+](=O)[O-])c2C1=O	41.5% (active)
CCCCCCCCCCS(=O)(=O)N/N=C/c1ccc([N+](=O)[O-])cc1	20.3%
CN(C(=O)Cc1c(C(=O)O)n(C)c2ccccc12)c1ccc(Cl)cc1	41.1% (active)

Compound	inhibition
COc1ccc(/C=C\C(=O)CC(O)(c2ccccc2)C(F)(F)F)cc1 (stereo unspecified)	21.6%
Cc1c(C(=O)N2CCOCC2)cc(C(C)(C)C)n1-c1ccccc1	41% (active)
Cc1ccc(NC(=O)CN(C)C(=O)c2ccc3[nH]c4c(c3c2)CC(C)CC4)cc1 (stereo unspecified)	47.5% (active)
O=S(=O)(c1ccc(Cl)cc1)N1CCCC(C(F)(F)F)C1 (stereo unspecified)	22.5%
Cc1ccc(OCCC(=O)OCC(=O)NC2CCCC(C)C2C)cc1 (stereo unspecified)	21.5%
CC(Sc1ccc(Cl)cc1)C(=O)Nc1ccc(S(=O)(=O)N2CCOCC2)cc1 (stereo unspecified)	20%
O=C(COC(=O)C12CC3CC(CC(Br)(C3)C1)C2)Nc1ccc2[nH]c(=O)[nH]c2c1	31.2% (active)
COc1cccc(/C=N/Nc2ccc(S(=O)(=O)Nc3ccccc3C(=O)O)cc2[N+](=O)[O-])c1O	20.4%
C/C(=N\O)C1/C(=N/O)CC2C1C2(C)C (stereo unspecified)	31.7% (active)
O=C(NCCSc1ncc(-c2ccc(F)cc2)[nH]1)c1ccc2c(c1)OCO2	20.8%
Cc1ccc(Sc2ccc(/C=C3/C(=O)NN(c4ccccc4)C3=O)o2)cc1	73.8% (active)
N=c1c(S(=O)(=O)c2ccc(Br)cc2)cc2c(=O)n3ccccc3nc2n1CCN1CCOCC1	22.9%
O=C(O)CCn1cc(/C=C\C(=O)c2ccc(Cl)cc2)c(-c2cccc(Br)c2)n1	41.1% (active)
COc1oc(C(=O)NC2CCCCC2)c(-c2ccc(Cl)cc2)c1S(=O)(=O)c1ccccc1	11.3%
O=C(NCC(c1ccco1)N1CCCCC1)c1ccc(COc2ccc(Cl)cc2)cc1 (stereo unspecified)	20%
COc1ccccc1NC(=O)COC(=O)C12CC3CC(CC(Br)(C3)C1)C2	26.2% (active)
CCN(C(=O)CSc1nnc(-c2ccc3c(c2)OCO3)o1)C1CCS(=O)(=O)C1 (stereo unspecified)	1.27%
O=C(O)c1sccc1SCc1ccc(Cl)cc1Cl	22.4%
O=C(COc1ccc(Cl)cc1)NNC(=O)C(=O)N1CCCCC1	19.2%
Cc1ccc(SCc2cn3c(C)csc3n2)cc1	59.7% (active)
